In PubChem BioAssay AID504375 (National Center for Advancing Translational Sciences (NCATS), 2011) one finds Potency data, which are given here for 105 compounds.

Structures are written as SMILES. About 25 (2%) of roughly 1,600 compounds were called active. Another 7% or so got no clear call; they are omitted. Calls come from the whole dose curve; as a rule, active = well fitted inhibition curve with a large enough effect; inconclusive = small, poorly fitted or top-dose-only effect, or effect the other way; inactive = no such curve, though single readings can be large or run the other way. The list comes from a sample in which actives are over-represented; it also holds similar structures and randomly drawn compounds. Where a call stands in place of a potency, no number is given.
Potency is the fitted concentration of half-maximal effect.

Chain of Runt-related transcription factor 1 (Homo sapiens) + Core-binding factor subunit beta (Homo sapiens) (Q01196 whole entry, looked up): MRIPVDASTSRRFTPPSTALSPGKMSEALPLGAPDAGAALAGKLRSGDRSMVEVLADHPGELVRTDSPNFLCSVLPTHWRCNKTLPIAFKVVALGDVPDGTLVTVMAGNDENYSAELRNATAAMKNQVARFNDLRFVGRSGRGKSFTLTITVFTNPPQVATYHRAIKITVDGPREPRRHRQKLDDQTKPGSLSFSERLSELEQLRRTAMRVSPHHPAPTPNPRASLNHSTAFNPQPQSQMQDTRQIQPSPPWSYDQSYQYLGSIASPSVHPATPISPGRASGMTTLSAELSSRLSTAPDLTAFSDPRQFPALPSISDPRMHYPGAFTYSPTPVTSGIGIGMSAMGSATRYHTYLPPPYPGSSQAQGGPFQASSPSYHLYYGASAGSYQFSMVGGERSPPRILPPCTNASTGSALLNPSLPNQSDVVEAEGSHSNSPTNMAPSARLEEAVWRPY
Chain of Runt-related transcription factor 1 (Homo sapiens) + Core-binding factor subunit beta (Homo sapiens) (Q13951 whole entry, looked up): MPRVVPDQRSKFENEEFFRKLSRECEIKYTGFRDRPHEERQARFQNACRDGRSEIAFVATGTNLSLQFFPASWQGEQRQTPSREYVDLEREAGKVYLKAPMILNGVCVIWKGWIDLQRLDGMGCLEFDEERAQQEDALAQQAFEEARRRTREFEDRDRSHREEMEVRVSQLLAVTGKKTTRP

This assay addresses Runt-related transcription factor 1 (Homo sapiens) + Core-binding factor subunit beta (Homo sapiens) (UniProt Q01196+Q13951). Kind of assay: qHTS Assay for Compounds Blocking the Interaction Between CBF-beta and RUNX1 for the Treatment of Acute Myeloid Leukemia: Hit Validation with Orthogonal Assay. The settings on record: CBFbeta-RUNX1 binding orthogonal assay, biochemical; series mostly up to 41 µM. Summed up:
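This is an orthogonal TR-FRET assay. His6-CBF-beta and biotin-RUNX1 (30 nM each) were preincubated with compound for 30 min, then Tb-anti-His antibody (0.44 ng) and streptavidin-XL665 (5 nM) were added. The signal was read after 90 min.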
Consider `Cc1cc(C)c2c(N)c(-c3nnc(SCc4ccc(Cl)cc4)n3C)sc2n1`, for which the Potency result is “inactive”.

On to `S=c1[nH]nc(-c2cccs2)n1C1CCCCC1`, for which the Potency result was “inactive”. Consider `CCC(C)NC(=O)CC(C)C` (stereo not given), for which the Potency result is “inactive”. For `O=C(NC(=S)NNC(=O)c1ccccc1O)c1ccco1`, the Potency was 3160 nM (active). As to `Nc1ccc(Oc2ccccc2F)nc1`, the Potency result was “inactive”. With `Cc1ccc(Cl)cc1NC(=S)N(CCN(C)C)C(C)c1ccccn1` (stereo not given), the Potency was 1220 nM (active). In the case of `COCc1cc(=O)n2[nH]c(C(C)(C)C)cc2n1` it was “inactive”; in that of `O=[N+]([O-])c1cc(Cl)cc(/C=N/NC(=S)Nc2ccc(S(=O)(=O)N3CCOCC3)cc2)c1O`, “inactive”; in that of `CCN(CC)c1ccc(/C=N/N2CCN(Cc3ccccc3Cl)CC2)c(O)c1`, “inactive”. In the case of `CN(C)C(=S)Nc1ccc(Cl)cc1` it was “inactive”.

In the case of `CC(C)NC(=O)NNC(=O)Cn1nnc(-c2cccc(Cl)c2Cl)n1`, the Potency result is “inactive”. Regarding `Cc1nc([N+](=O)[O-])cn1C(C)C`, the Potency entry was “inactive”.

For `CC(C)(C)OC(=O)N1CCCN(C(=O)Nc2cccc(Cl)c2)CC1`, the Potency entry is “inactive”. On to `CN(C)c1ccc(NC(=O)Nc2csc3ccccc23)cc1`, for which the Potency entry was “inactive”. Regarding `Cn1ncc(Br)c1N1C(=O)CCC1=O`, the Potency entry is “inactive”. `Cc1[nH]c(=O)[nH]c1C(=O)CCCCC(=O)OCC(=O)Nc1ccccn1`: the Potency is 44.7 nM (active).

Turning to `COc1cccc(/C=N/n2nnnc2N)c1`, the Potency result was “inactive”. Turning to `Cc1nc([N+](=O)[O-])cn1CC(O)c1ccccc1` (stereo not given), the Potency entry was “inactive”. `O=C(O)c1ccccc1C(=O)Nc1ccc(-n2ccc(C(F)(F)F)n2)cc1`: the Potency result is “inactive”. Regarding `COc1ccc(/C=N/NC(=O)c2ccc(Br)cc2)cc1CN1CCOCC1`, the Potency entry is “inactive”. As to `CC(C)(C)NC(=O)c1cccc2c1C(=O)c1ccccc1-2`, the Potency result was “inactive”. For the compound `Cc1cc(C)c(OCC(=O)N(Cc2ccc(N(C)C)cc2)C2CCS(=O)(=O)C2)c(C)c1` (stereo not given), the Potency result was “inactive”. For the compound `CC1CC(C)(C)NC(=S)O1` (stereo not given), the Potency result is “inactive”.

With `CN1C2CCC1CC(NC(=O)c1ccc(Cl)cc1)C2` (stereo not given), the Potency entry was “inactive”.

With `O=C(N/N=C/C(Br)=C/c1ccccc1)C(O)c1ccccc1` (stereo not given), the Potency entry is “inactive”.

Regarding `CC(C)(C)OC(=O)N1CCCN(C(=O)Nc2ccc(C(F)(F)F)cc2)CC1`, the Potency entry is “inactive”.

As to `c1ccc2oc(-c3ccn[nH]3)cc2c1`, the Potency result is “inactive”.

In the case of `CCc1sc(N)nc1-c1ccccc1`, the Potency entry was “inactive”. In the case of `Cc1cccn(Cc2c(F)cccc2Cl)c1=O`, the Potency entry was “inactive”.

As for `O=C(NNC(=S)Nc1ccccc1C(F)(F)F)C1CC1`, the Potency entry was “inactive”.

As to `COc1ccccc1C1CCN(C(=O)c2ccco2)CC1`, the Potency result was “inactive”. Turning to `CSc1cccc(NC(=O)Nc2ccccc2C(N)=O)c1`, the Potency result was “inactive”.

On to `CCc1cccc(NC(=O)CCCCCC2NC(=O)NC2C)c1` (stereo not given), for which the Potency was 56.2 nM (active).

On to `Cc1cc(=O)n2[nH]c(CCC(=O)O)nc2n1`, for which the Potency entry was “inactive”. Consider `O=C(/C=C/c1cn(CC(O)CN2CCCCC2)c2ccccc12)c1ccccc1` (stereo not given), for which the Potency result was “inactive”. In the case of `CN(C)c1cc(-c2ccc([N+](=O)[O-])cc2)oc(=O)c1Cl`, the Potency result was “inactive”. As to `Cc1nn(Cc2ccccc2)c(C)c1/C=N/NC(=O)c1ccncc1`, the Potency result is “inactive”. In the case of `C/C(=N\NC(=O)Cn1nc(C)cc1C)c1ccc([N+](=O)[O-])cc1`, the Potency entry was “inactive”. `CCN(CC)S(=O)(=O)c1ccc(/C=C/C(=O)Nc2ccc(N3CCOCC3)cc2)cc1`: the Potency result is “inactive”. With `Cc1onc(-c2c(Cl)cccc2Cl)c1C(=O)c1ccc(F)cc1` the entry was “inactive”. With `Cc1cccc(NC(=S)N(CCN(C)C)C(C)c2ccccn2)c1` (stereo not given), the Potency result is “inactive”. In the case of `O=C(O)C[C@@H]1C(=O)O[C@@H]2C(COC(=O)c3cc(O)c(O)c(O)c3)O[C@@H](OC(=O)c3cc(O)c(O)c(O)c3)[C@@H](OC(=O)c3cc(O)c(O)c4c3[C@H]1[C@H](O)C(=O)O4)[C@H]2OC(=O)c1cc(O)c(O)c(O)c1` (stereo not given in full), the Potency is 89.1 nM (active). On to `O=C(O)c1ccccc1Sc1ccccc1S(=O)(=O)NC1CCCCC1`, for which the Potency entry was “inactive”.

As to `COc1cc(NCc2ccccc2O)c2ncccc2c1`, the Potency result is “inactive”.

With `CC(=O)Oc1ccc(C(=O)Nc2cccc(-c3nnc(-c4ccco4)o3)c2)cc1`, the Potency entry was “inactive”. In the case of `CC(C)(O)P(=O)(O)CCc1ccccc1`, the Potency entry was “inactive”. As for `CCOC(=O)c1cnc2c(F)ccc(F)c2c1Sc1ccccc1`, the Potency entry was “inactive”. Take `CCC(=O)Nc1cccc(C(=O)OC)c1`: the Potency entry is “inactive”. In the case of `Clc1nc(Cl)nc(-c2cn(-c3ccccc3)c3ccccc23)n1` it was “inactive”; in that of `c1ccc(-c2n[nH]c(-c3ccccn3)n2)nc1`, “inactive”. Take `O=C1c2ccccc2C(=O)N1/N=C/c1ccc(O)c(O)c1O`: the Potency is 2820 nM (active). Take `COC(=O)c1ccccc1N=Nc1c(C)noc1C`: the Potency result was “inactive”. Consider `COc1cc(/C=N\NC(=O)CNC(=O)C(c2ccccc2)c2ccccc2)ccc1O`, for which the Potency entry was “inactive”.

`COc1ccccc1/C=C/C=N/n1c(-c2ccccn2)n[nH]c1=S`: the Potency result was “inactive”. Turning to `Cc1nc2c(c(=O)c3ccccc3n2C)c(=O)n1-c1ccccc1`, the Potency result is “inactive”. For `CC(C)(C)c1ccc(C(=O)Cn2nc(C(=O)O)c3ccccc3c2=O)cc1`, the Potency result was “inactive”.

Consider `Cn1nc(-c2ccccc2)cc1NS(=O)(=O)c1ccccc1`, for which the Potency result was “inactive”. Regarding `Cc1nn(C)c(Sc2ccccn2)c1[N+](=O)[O-]`, the Potency result is “inactive”. Take `CCOc1ccc(/C(C)=N/NC(=O)Cn2nc([N+](=O)[O-])cc2C)cc1`: the Potency entry is “inactive”.

Regarding `Cc1cc(-c2ccccc2C(=O)Nc2ccccc2O)on1`, the Potency result was “inactive”.

For `CCCCCc1ccc(S(=O)(=O)Nc2cc(C)ccn2)cc1`, the Potency result was “inactive”.

Consider `O=C(O[C@@H]1OC2COC(=O)c3cc(O)c(O)c(O)c3-c3c(cc(O)c(O)c3O)C(=O)O[C@@H]([C@H]1O)[C@@H]2O)c1cc(O)c(O)c(O)c1`, for which the Potency was 891 nM (active). Consider `CCN(CC)S(=O)(=O)c1cccc(NC2=NCCCCC2)c1`, for which the Potency entry is “inactive”. With `CC(=O)Nc1ccc(Nc2cc(C(C)C)nc3c(-c4ccccc4)c(C)nn23)cc1` the entry was “inactive”; with `CC(C)Nc1cc(C(C)(C)C)nc2c(-c3ccccc3)cnn12`, “inactive”. With `N/C(CC1CC1(Cl)Cl)=N\OC(=O)c1ccccc1` (stereo not given) the entry was “inactive”. Consider `Cc1cc(Cl)c2cc3ccccc3cc2n1`, for which the Potency entry was “inactive”. With `Cc1ccc(-n2ncc(-c3nn[nH]n3)c2N)cc1` the entry was “inactive”; with `Fc1ccc(C(CCNCc2cccs2)c2ccco2)cc1` (stereo not given), “inactive”. With `O=C(NC(=S)Nc1ccccc1N1CCCC1)c1ccco1` the entry was “inactive”; with `CN1CCN(C(=O)C23CC4CC(C)(CC(C)(C4)C2)C3)CC1`, “inactive”; with `C=CCNC(=S)NCC`, “inactive”. As to `NS(=O)(=O)c1ccc(N/N=C/c2ccc(C(=O)O)cc2)c([N+](=O)[O-])c1`, the Potency result was “inactive”. On to `O=c1c(O)cccc2cc(O)c(O)c(O)c12`, for which the Potency is 1260 nM (active). Take `c1ccc(-c2ccc(C3=Nn4c(nnc4-c4cccs4)SC3)cc2)cc1`: the Potency result is “inactive”.

In the case of `O=C(Nc1ccc(Cl)cc1)N1CCCC(Cn2cccc2)C1` (stereo not given), the Potency result is “inactive”. On to `Cc1cc(NC(=O)CN2CCOCC2)n(-c2ccccc2)n1`, for which the Potency entry is “inactive”. With `CSCC[C@H](NC(=O)OC(C)(C)C)C(=O)N/N=C/c1cccc2nccnc12` the entry was “inactive”. With `CN(C)S(=O)(=O)c1ccc(Cl)c(NC(=O)CN2CCN(Cc3ccc4c(c3)OCO4)CC2)c1`, the Potency entry was “inactive”.

Take `Cc1nn(C)c(=O)c(N)c1-c1cc(-c2ccc(Cl)c(Cl)c2)n[nH]1`: the Potency result is “inactive”.

For the compound `COc1ccc(NC(=O)Nc2nc3ccccc3s2)cc1`, the Potency entry is “inactive”. With `COC(=O)[C@@H](NC(=O)NC1CCCCC1C)C(C)C` (stereo not given in full) the entry was “inactive”.

`CN1c2ccccc2C(=O)/C(=C\Nc2ccc(F)cc2)S1(=O)=O`: the Potency entry was “inactive”. In the case of `CCCCC(=O)Nc1ccc(NC(=S)NC(=O)c2ccco2)cc1OC`, the Potency result is “inactive”.

On to `CC(C)(C)c1ccc(C(=O)Nc2ccc(S(N)(=O)=O)cc2)cc1`, for which the Potency entry is “inactive”. For `O=C1OCC2OC(O)C(O)C(O)C2OC(=O)c2cc(O)c(O)c(O)c2-c2c(O)c(O)c3oc(=O)c4c(c(O)c(O)c5oc(=O)c2c3c54)-c2c1cc(O)c(O)c2O` (stereo not given), the Potency is 398 nM (active). As for `NCCc1ccc(O)c(O)c1`, the Potency entry was “inactive”.

As to `O=C(Nc1ccc(Cl)cc1)NC1CCCCNC1=O` (stereo not given), the Potency result was “inactive”. Turning to `CCC12CCCN3CCc4c(n(c5ccccc45)C(O)(C(=O)OC)C1)C32` (stereo not given), the Potency entry was “inactive”. Turning to `O=C(O)C1=CC(=C(c2ccc(O)c(C(=O)O)c2)c2ccc(O)c(C(=O)O)c2)C=CC1=O`, the Potency is 7940 nM (active).

Regarding `CC(/C=N/n1c(-c2ccccn2)n[nH]c1=S)=C\c1ccccc1`, the Potency result was “inactive”. `CN(C(=O)C(Cl)Cl)C1CC2C=CC1C2` (stereo not given): the Potency entry was “inactive”. `Cc1c2c(c(O)c3c(O)cccc13)C(=O)O[C@H]2C1C(N(C)C)C(O)=C(C(N)=O)C(=O)[C@H]1O` (stereo not given in full): the Potency was 2240 nM (active). For `CN(C)c1cccc(N(C)C)c1CNC(=O)C(C)(C)C`, the Potency result was “inactive”. Take `COc1ccc(C(=O)Nc2cccnc2Sc2ccc(Cl)cc2)cc1`: the Potency entry was “inactive”.

With `Cc1nc(C)c(-c2ccn(C(=O)NC(C)C)n2)s1`, the Potency result was “inactive”.

Take `NS(=O)(=O)c1ccc(Sc2ccccn2)c([N+](=O)[O-])c1`: the Potency entry is “inactive”.

Regarding `Cc1nnc(NC(=O)c2ccccc2NC(=O)c2ccccc2)s1`, the Potency result is “inactive”. On to `Cc1onc(-c2ccccc2)c1C(=O)NC(=S)NNC(=O)c1ccco1`, for which the Potency entry is “inactive”. Regarding `CC(=O)Nc1ccc(NS(=O)(=O)c2ccc(C)cc2)cc1[N+](=O)[O-]`, the Potency result is “inactive”. In the case of `O=C(OCC1OC(OC(=O)c2cc(O)c(O)c(OC(=O)c3cc(O)c(O)c(O)c3)c2)[C@@H](OC(=O)c2cc(O)c(O)c(OC(=O)c3cc(O)c(O)c(O)c3)c2)C(OC(=O)c2cc(O)c(O)c(OC(=O)c3cc(O)c(O)c(O)c3)c2)C1OC(=O)c1cc(O)c(O)c(OC(=O)c2cc(O)c(O)c(O)c2)c1)c1cc(O)c(O)c(OC(=O)c2cc(O)c(O)c(O)c2)c1` (stereo not given in full), the Potency was 10000 nM (active). `CCOC(=O)COc1nc2c(c(-c3ccco3)c1C#N)CCc1ccccc1-2`: the Potency result was “inactive”. With `c1ccc(-c2nnc(-c3ccccn3)nc2NC2CCCCC2)cc1` the entry was “inactive”; with `Cc1n[nH]c(C)c1CCC(=O)N/N=C/c1cccs1`, “inactive”. On to `O=C1CC(N2CCN(S(=O)(=O)c3ccccc3)CC2)C(=O)N1c1ccccc1` (stereo not given), for which the Potency entry was “inactive”.
